Sampled rows, rich in hits. Any-hit rate of the full collection: about 0.9%.
PPARg SRC1 recr – agonists of human PPARgamma SRC-1 coactivator recruitment. P37231. PPARgamma-SRC-1 coactivator recruitment biochemical assay. activation, % at 8 µM. 0.41% of 200,000 active; in the data active = activation above about 19%;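 also: 0% = DMSO and 100% = reference agonist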
Target sequence (P37231 whole entry, looked up): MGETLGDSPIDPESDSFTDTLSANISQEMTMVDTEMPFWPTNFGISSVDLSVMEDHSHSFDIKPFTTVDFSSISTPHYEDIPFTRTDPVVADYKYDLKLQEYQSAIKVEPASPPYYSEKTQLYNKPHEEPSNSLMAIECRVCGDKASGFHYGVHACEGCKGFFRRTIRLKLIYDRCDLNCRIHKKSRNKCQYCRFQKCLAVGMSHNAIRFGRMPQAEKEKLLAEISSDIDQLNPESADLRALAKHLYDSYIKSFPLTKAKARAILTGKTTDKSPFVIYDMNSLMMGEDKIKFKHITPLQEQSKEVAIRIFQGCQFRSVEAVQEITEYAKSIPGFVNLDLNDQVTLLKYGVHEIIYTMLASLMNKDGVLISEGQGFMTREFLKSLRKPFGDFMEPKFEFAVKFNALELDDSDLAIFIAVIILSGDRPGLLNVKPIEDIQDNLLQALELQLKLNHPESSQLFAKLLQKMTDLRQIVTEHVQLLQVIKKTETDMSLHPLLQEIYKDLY
PPARg SRC-2 ag – PPARgamma-driven SRC-2 recruitment agonism; P37231; PPARgamma LBD-SRC-2 recruitment, biochemical; activation, % at 8 µM; 0.34% of 200,000 active; AID 1032; in the data active = activation above about 22%;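 also: 0% = vehicle and 100% = reference agonist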
SRC1 TRFRET art – counter-screen for PPARgamma SRC-1 recruitment agonists: TR-FRET artefact; TR-FRET detection artefact counter-screen, emission ratio; hits give high values; TR-FRET ratio at 8 µM; 0.34% of 99,000 active; in the data active = TR-FRET ratio above about 2300
SRC2 TRFRET art – flags TR-FRET format artefacts in PPARgamma SRC-2 recruitment agonist screen. TR-FRET artefact counter-screen; hits give high values. 0.4% of 200,000 active. TR-FRET ratio at 8 µM
PPARg SRC3 recr – agonists of human PPARgamma SRC-3 coactivator recruitment | P37231 | biochemical PPARgamma/SRC-3 coactivator recruitment assay | activation, % at 8 µM | 0.26% of 200,000 active; in the data active = activation above about 23%;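 also: 0% = DMSO and 100% = reference agonist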
SRC3 TRFRET art – TR-FRET artefact, counter-screen to PPARgamma/SRC-3 agonist assay; PPARgamma/SRC-3 format; hits give high values; TR-FRET ratio at 8 µM; 0.39% of 99,000 active; AID 1048
* = called active by the depositor; . = no result given. Rule as the data show it, unless noted: active = TR-FRET ratio above about 2000; inactive = the rest.

SMILES	PPARg SRC1 recr	PPARg SRC-2 ag	SRC1 TRFRET art	SRC2 TRFRET art	PPARg SRC3 recr	SRC3 TRFRET art
CCOC(=O)c1oc2ccc(S(=O)(=O)N3CCC(C)CC3)cc2c1C	46*	-1	.	1625	15	.
CSc1nc2ccc(NC(=O)CSc3nnc(N)s3)cc2s1	-1	-2	.	1631	7	.
CCn1c(=O)cc(SCC(=O)NCc2ccc(C)o2)c2ccccc21	11	10	.	1550	5	.
COc1cccc(-c2nc(-c3ccc(NC(=O)Cc4ccccc4OC)cc3)no2)c1	-2	-5	.	1985*	0	.
NNC(=O)c1cnn(-c2ccccc2)c1-n1cccc1	-8	30*	1758	2005*	3	1641
O=C(Cc1sc(Nc2ccccc2)nc1-c1ccccc1)NCc1ccccn1	7	7	1678	1668	3	1568
O=C(CSc1nc2cc(Cl)ccc2c(=O)n1Cc1ccco1)Nc1ccc(S(=O)(=O)N2CCOCC2)cc1	6	-3	2098	2029*	6	2505*
OCCC1CN(Cc2cn[nH]c2C2CCCCC2)CCN1C1CCCCC1 (stereo not drawn)	3	6	1766	1738	1	1736
COc1ccc(Nc2nc(-c3ccccc3)c(C(=O)Nc3cccnc3)s2)cc1	17	16	2466*	1853	19	2178*
O=C(CSc1ccc(-c2ccco2)nn1)NCc1ccccc1Cl	3	6	2338*	1506	6	1557
CC(C)=C(NC(=O)c1ccccc1)C(=O)Nc1cccc(C(=O)O)c1	2	0	1624	1512	4	1560
O=[N+]([O-])c1cccc(-c2csc(N/N=C/c3cccc(O)c3)n2)c1	6	1	1842	1556	1	1357
CC(=O)N1N=C(c2ccc(C)o2)CC1c1ccc(Br)cc1 (stereo not drawn)	3	5	.	1541	8	.
COC(=O)c1ccc2c(c1)SC1=C(CCCC1=O)N2	12	13	.	2074*	17	.
Nc1nc(-c2ccc(Cl)cc2)nnc1-c1ccc(Br)cc1	1	-2	1858	1760	11	3281*
CS(=O)(=O)N1CCCC(C(=O)N2CCN(c3cccc(Cl)c3)CC2)C1 (stereo not drawn)	4	3	1942	1577	3	1511
COc1cnn(-c2ccccc2)c(=O)c1SCc1ccc(Cl)cc1Cl	-1	6	.	1479	3	.
Cc1ccc(CSc2nc3c(cc2C#N)CCC3)cc1	30*	-4	.	1460	1	.
COc1cc2oc(=O)cc(C)c2c(OC)c1OC	6	3	1724	1448	2	1792
O=C(Nc1cccnc1)c1cc(-c2ccc3c(c2)OCO3)on1	12	20	.	1992*	19	.
CCCCn1c(SCc2nc(N)nc(Nc3ccccc3C)n2)nc2ccccc2c1=O	-2	-5	.	1460	-10	.
Cc1ccccc1NC(=S)NNC(=O)c1csc2c1CCC(C)C2 (stereo not drawn)	-3	11	.	1568	3	.
O=S1(=O)CC2N=C(N(Cc3ccc(F)cc3Cl)c3ccccc3F)SC2C1 (stereo not drawn)	3	25*	1784	1811	-6	1453
Cc1cc(OCc2nnc(SC(C)C(=O)O)n2Cc2ccccc2)ccc1Cl (stereo not drawn)	-3	0	1970	1415	5	1643
O=C(COC(=O)c1sc2ccccc2c1Cl)NC1CCCCC1	6	115*	1999	4050*	5	1619
SMILES	PPARg SRC1 recr	PPARg SRC-2 ag	SRC1 TRFRET art	SRC2 TRFRET art	PPARg SRC3 recr	SRC3 TRFRET art
O=C(CSc1ncnc2c1cnn2CCc1ccccc1)Nc1cccc(C(F)(F)F)c1	-4	4	.	1380	-3	.
O=c1c2c3c(sc2ncn1/N=C/c1ccc([N+](=O)[O-])o1)CCCC3	8	-6	.	1512	-4	.
CCOC(=O)c1sc(=NC(=O)c2cc(OC)c(OC)c(OC)c2)n(C)c1C	-1	-3	.	1659	338*	.
CC(C)C(NS(=O)(=O)c1ccccc1)C(=O)OCc1cc([N+](=O)[O-])cc2c1OCOC2 (stereo not drawn)	4	-9	1540	1745	1	1661
Cn1c(SCc2cccnc2)nc2c(c1=O)SCC2	4	21	1719	2241*	0	1534
Nc1nc(SCC(=O)Nc2ccc([N+](=O)[O-])cc2)n[nH]1	4	5	1850	1598	3	1730
O=S(=O)(c1ccc(N2CCN(S(=O)(=O)c3ccc4c(c3)OCCO4)CC2)nc1)N1CCCC1	18	12	.	2273*	34*	.
CCOc1ccccc1-c1nc(-c2ccc(NC(=O)Cc3ccccc3OC)cc2)no1	1	2	.	2140*	3	.
Cc1nc2cc(Nc3ccncc3)ccc2s1	11	9	1659	1476	7	1413
Cc1ccc(C(=O)Nc2nc(=O)[nH]s2)cc1	0	-5	1591	1333	-3	1513
CCOC(=O)c1sc(=NC(=O)c2ccccc2)n(C)c1C	3	8	2795*	2392*	6	2902*
CN(C)CCNC(=O)c1cc2sc3ccccc3c2s1	5	1	1734	1841	8	1579
CCOC(=O)c1ccc2c(c1)n(CC)c(C)[n+]2CC	7	10	1873	1523	6	1660
CC1CCN(S(=O)(=O)c2ccc3c(c2)oc(=O)n3CC(=O)N2c3ccccc3CC2C)CC1 (stereo not drawn)	10	16	.	2000*	9	.
COC(=O)c1ccc(N2CCN(C)CC2)c(NC(=O)c2cc3ccccc3o2)c1	-3	-7	.	1388	-8	.
Cc1cnc(NC(=O)c2ccncc2)s1	-5	-2	1821	1181	-2	1433
O=c1c(/C=N/OCc2ccc(Cl)cc2Cl)c[nH]n1-c1cccc(Cl)n1	8	-2	1942	2085*	-1	1602
COC(=O)C1C(c2ccc(OC)cc2)Nc2nnc(C(F)(F)F)n2C1(C)O (stereo not drawn)	16	11	1862	1763	11	1624
COc1cccc(Nc2nnc(SCC3CCCCO3)s2)c1 (stereo not drawn)	-4	-1	1883	2017*	7	1663
CC(=O)c1c(C)[n+]([O-])c2ccc3c(non3O)c12	7	7	1946	1981*	-1	1809
O=C(COc1ccccc1)Nc1nc(-c2ccc(S(=O)(=O)N3CCOCC3)cc2)cs1	16	12	.	2563*	19	.
Cn1cnnc1SCc1ccc(C(=O)N=Nc2c(O)n(C)c3ccccc23)cc1	8	23*	1595	1643	3	1751
COc1ccc(CSc2nnc(Cc3sc(-c4ccccc4)nc3-c3ccccc3)o2)cc1	8	10	.	3227*	17	.
C/C(CC(=O)Nc1cccc(Cl)c1C)=N\NC(=O)Cc1csc(N)n1	-2	-6	1602	1414	0	1491
